IDE exosite inh: displaces the probe from the exo-site of human IDE. P14735. purified IDE, FL-6b probe fluorescence polarization; active compounds read low. z-score at 20 µM. 17,000 compounds, 6.3% hits. AID 1259349;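 active = z-score of -3 or lower, meaning strong loss of probe binding signal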;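 also: His-tagged human IDE residues 42-1019 made in E. coli with 30 nM FL-6b probe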
Target sequence (P14735 42-1019 limits assumed): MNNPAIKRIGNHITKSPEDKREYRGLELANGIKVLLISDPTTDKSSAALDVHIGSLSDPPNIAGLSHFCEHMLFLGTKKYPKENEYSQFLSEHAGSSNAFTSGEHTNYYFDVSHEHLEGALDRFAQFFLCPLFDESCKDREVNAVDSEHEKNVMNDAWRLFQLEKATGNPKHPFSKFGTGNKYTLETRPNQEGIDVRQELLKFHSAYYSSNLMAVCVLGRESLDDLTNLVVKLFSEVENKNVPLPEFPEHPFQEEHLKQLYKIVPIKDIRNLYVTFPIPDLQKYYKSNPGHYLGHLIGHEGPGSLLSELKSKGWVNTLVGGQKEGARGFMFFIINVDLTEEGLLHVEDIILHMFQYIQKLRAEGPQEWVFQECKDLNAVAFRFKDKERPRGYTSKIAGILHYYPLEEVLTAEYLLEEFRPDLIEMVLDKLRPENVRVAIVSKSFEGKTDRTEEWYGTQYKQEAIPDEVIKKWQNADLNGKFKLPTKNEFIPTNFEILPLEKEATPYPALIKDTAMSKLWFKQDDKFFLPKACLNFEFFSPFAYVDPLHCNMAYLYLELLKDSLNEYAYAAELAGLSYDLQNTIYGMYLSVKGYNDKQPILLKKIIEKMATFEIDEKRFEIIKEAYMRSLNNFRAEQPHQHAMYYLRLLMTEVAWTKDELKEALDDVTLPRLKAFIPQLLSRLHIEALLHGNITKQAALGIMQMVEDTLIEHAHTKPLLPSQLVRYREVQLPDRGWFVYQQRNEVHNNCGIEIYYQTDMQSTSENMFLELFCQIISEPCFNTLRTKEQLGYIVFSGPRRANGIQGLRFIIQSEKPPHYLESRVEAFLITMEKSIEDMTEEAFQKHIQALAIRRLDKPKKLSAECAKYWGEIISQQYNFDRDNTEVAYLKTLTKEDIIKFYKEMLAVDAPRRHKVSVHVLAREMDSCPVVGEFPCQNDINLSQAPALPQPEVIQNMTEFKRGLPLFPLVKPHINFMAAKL
* hit, by the source's call. Shown is part of a subset that was picked to be rich in hits.

SMILES	IDE exosite inh
CCCC#Cc1ccc([C@H]2[C@H]3CN(C(=O)c4ccc5c(c4)OCO5)CCCCN3[C@H]2CO)cc1	2
O=C(c1ccc2c(c1)OCO2)N1C[C@@H]2N[C@H](C1)C2c1ccc(/C=C/c2ccccc2)cc1 (some centres not stated)	-0.41
Cn1cnc(S(=O)(=O)N2CCCCN3[C@@H](CO)[C@H](c4ccc(-c5cccc(F)c5)cc4)[C@@H]3C2)c1	2.1
CN1C(=O)c2cc(NC(=O)Cc3cccs3)ccc2OC[C@H]2O[C@@H](CC(=O)NCCCN3CCOCC3)CC[C@H]21	0.06
COc1ccccc1NC(=O)N1CCCCN2[C@H](C1)[C@@H](c1ccc(-c3cccc(C)c3)cc1)[C@@H]2CO	-2.6
O=C(C1CCCCC1)N1CC(=O)N2[C@H](C1)[C@@H](c1ccc(C#CCc3ccccc3)cc1)[C@@H]2CO	1.7
CC(=O)N1[C@H](CO)[C@@H](c2ccccc2)[C@H]1CNC(=O)CN1CCOCC1	0.24
O=C(c1cccc(F)c1)N1CC2(C1)[C@@H](c1ccccc1)[C@H](CO)N2Cc1ccccn1	-0.8
CO[C@@H]1CN(C)C(=O)c2cc(NC(C)=O)ccc2OC[C@@H](C)N(C(=O)Cc2ccccn2)C[C@H]1C	0.57
Cc1ccc(-c2ccc([C@@H]3[C@@H](CO)N4C(=O)CN(C(=O)CN5CCOCC5)C[C@H]34)cc2)cc1	-2.3
OC[C@@H]1[C@@H](c2ccc(-c3ccc(F)cc3)cc2)[C@@H]2CN(CCC(F)(F)F)CCCCN12	2.5
COc1ccccc1C#Cc1ccc([C@@H]2[C@H]3CN(C(=O)C4CCC4)CCCCN3[C@H]2CO)cc1	-6.8*
COCC#Cc1ccc([C@@H]2[C@H]3CN(C(=O)NC4CCCC4)CCCCN3[C@H]2CO)cc1	1.3
O=S(=O)(c1ccccc1F)N1CCCCN2[C@H](CO)[C@H](c3ccc(-c4ccccc4)cc3)[C@@H]2C1	2.6
C/C=C/c1cccc(-c2nc(C(=O)Nc3nccs3)cc3c2[C@@H](CCO)N(C(=O)NC(C)C)C3)c1	0.74
COCC(=O)N1CCC2(CC1)CN(Cc1ccccc1Cl)[C@@H](CO)c1[nH]c3cc(OC)ccc3c12	-3.6*
O=C(C1CCOCC1)N1CC(=O)N2[C@H](CO)[C@@H](c3ccc(Br)cc3)[C@@H]2C1	-2.6
O=C(Cc1ccccc1)N1CC(=O)N2[C@H](CO)[C@@H](c3ccc(-c4ccccc4)cc3)[C@@H]2C1	-2.7
Cc1ccc(-c2ccc([C@H]3[C@@H](CO)N4C(=O)CN(C(=O)c5cccnc5)C[C@@H]34)cc2)cc1	-1.7
COc1ccc2c3c([nH]c2c1)[C@H](CO)N(Cc1ccccn1)CC31CCN(C(C)=O)CC1	-2.8
OC[C@@H]1[C@@H](c2ccc(-c3ccccc3F)cc2)[C@H]2CN(Cc3cncnc3)CCCCN12	0.86
O=C(O)[C@@H]1[C@@H](CO)[C@@H]2Cn3c(cccc3=O)[C@@H]2N1C(=O)NC1CCCC1	0.34
COc1ccc(CN2CC3(CCN(C(=O)Cc4ccncc4)CC3)c3c([nH]c4cc(OC)ccc34)[C@@H]2CO)cc1	-3.1*
CCS(=O)(=O)N1CC(=O)N2[C@H](CO)[C@@H](c3ccc(C#CCc4ccccc4)cc3)[C@H]2C1	3.2
CCc1cnc(N2[C@H](C#N)[C@@H](c3ccc(-c4cccc(F)c4)cc3)[C@H]2CO)s1	-2.8
SMILES	IDE exosite inh
CCCNC(=O)[C@@H]1[C@@H](CO)[C@@H]2Cn3c(ccc(/C=C/c4ccccc4)c3=O)[C@@H]2N1CC1CC1	-0.81
O=C(NC1CCCCC1)N1CC(=O)N2[C@H](CO)[C@@H](c3ccc(/C=C/c4ccccc4)cc3)[C@H]2C1	-4.4*
O=C(Nc1ccccc1F)N1CCCCN2[C@H](CO)[C@@H](c3ccc(C#Cc4ccccc4)cc3)[C@H]2C1	-4.1*
O=C(c1cnccn1)N1CC(=O)N2[C@H](C1)[C@H](c1ccc(-c3ccccc3)cc1)[C@@H]2CO	0.43
Cc1cccc(-c2ccc([C@H]3[C@@H](CO)N4CCCCN(CCC(F)(F)F)C[C@@H]34)cc2)c1	0.47
O=C1CCCn2cc(nn2)COC[C@@H](c2ccccc2)N1	-0.66
N#C[C@@H]1[C@@H](c2ccc(C#Cc3ccc(F)cc3)cc2)[C@H](CO)N1C(=O)C1CCCC1	5.4
CS(=O)(=O)N1CC(=O)N2[C@H](C1)[C@H](c1ccc(C#CCc3ccccc3)cc1)[C@@H]2CO	-3.4*
O=C(c1ccc2c(c1)OCO2)N1CC(=O)N2[C@@H](CO)[C@H](c3ccc(C#Cc4ccccc4)cc3)[C@@H]2C1	-4.3*
CCCC#Cc1ccc([C@@H]2[C@H]3CN(S(C)(=O)=O)CCCCN3[C@H]2CO)cc1	0.53
N#C[C@@H]1[C@H](c2ccccc2)[C@H](CO)N1S(=O)(=O)c1ccc(-c2ccccc2)cc1	4.3
O=C(c1cccc(F)c1)N1CC(=O)N2[C@H](C1)[C@@H](c1ccc(-c3ccccc3)cc1)[C@@H]2CO	-3.4*
CCC(=O)N1[C@H](CO)[C@@H](c2ccccc2)C12CN(C(=O)Nc1ccccc1F)C2	0.38
